Key:
Test in all cases: log2 ratio of Biotin-Ahx-Ub-VS probe labelling (fragment/DMSO); higher = less target engagement (more negative = stronger competition), active = hit call of the paper (q ≤ 0.05, log2 ratio ≤ -1)
Settings in all cases: compound concentration: 200 uM; treatment time: 3 h
[1] = biological target: T1, USP42 (UniProt Q9H9J4)
T1 sequence (whole entry): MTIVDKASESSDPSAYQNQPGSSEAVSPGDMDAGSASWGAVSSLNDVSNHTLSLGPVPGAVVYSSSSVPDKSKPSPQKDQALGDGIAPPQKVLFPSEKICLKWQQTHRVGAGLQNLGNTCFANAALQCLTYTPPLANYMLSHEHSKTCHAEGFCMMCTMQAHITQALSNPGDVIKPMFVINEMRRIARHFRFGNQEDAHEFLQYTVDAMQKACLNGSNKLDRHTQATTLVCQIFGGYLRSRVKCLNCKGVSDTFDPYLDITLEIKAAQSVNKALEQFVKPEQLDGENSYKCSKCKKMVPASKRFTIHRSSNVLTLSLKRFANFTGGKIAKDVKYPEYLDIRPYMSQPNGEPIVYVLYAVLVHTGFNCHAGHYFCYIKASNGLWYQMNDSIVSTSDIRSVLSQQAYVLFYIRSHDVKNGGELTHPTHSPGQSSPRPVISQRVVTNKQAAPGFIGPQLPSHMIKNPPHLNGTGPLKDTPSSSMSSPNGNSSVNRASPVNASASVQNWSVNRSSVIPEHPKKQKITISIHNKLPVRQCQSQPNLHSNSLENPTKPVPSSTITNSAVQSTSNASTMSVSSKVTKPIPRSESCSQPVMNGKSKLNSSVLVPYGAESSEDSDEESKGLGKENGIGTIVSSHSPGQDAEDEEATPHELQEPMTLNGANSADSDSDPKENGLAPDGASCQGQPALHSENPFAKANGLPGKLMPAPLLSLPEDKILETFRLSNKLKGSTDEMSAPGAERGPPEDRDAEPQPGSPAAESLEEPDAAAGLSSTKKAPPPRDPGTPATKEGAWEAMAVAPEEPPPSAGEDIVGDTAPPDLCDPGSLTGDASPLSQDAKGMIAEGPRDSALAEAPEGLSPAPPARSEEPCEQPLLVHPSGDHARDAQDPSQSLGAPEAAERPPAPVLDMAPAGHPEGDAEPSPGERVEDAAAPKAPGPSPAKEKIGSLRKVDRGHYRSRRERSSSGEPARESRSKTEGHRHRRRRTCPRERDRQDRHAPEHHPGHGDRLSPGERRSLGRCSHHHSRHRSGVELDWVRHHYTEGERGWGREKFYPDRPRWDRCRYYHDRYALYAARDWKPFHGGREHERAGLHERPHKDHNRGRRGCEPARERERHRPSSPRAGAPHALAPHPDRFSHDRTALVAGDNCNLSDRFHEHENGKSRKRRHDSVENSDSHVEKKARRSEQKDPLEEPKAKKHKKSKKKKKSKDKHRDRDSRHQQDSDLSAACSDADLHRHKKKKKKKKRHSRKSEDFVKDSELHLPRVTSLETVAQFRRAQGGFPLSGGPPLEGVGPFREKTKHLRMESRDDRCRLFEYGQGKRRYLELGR
Outline: (§1)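 In triplicate, 495 µg of HEK293T lysate per sample was incubated with fragment at 200 µM or vehicle for 3 h. Biotin-Ahx-Ub-VS was then added to 0.5 µM final for 1 h, and labelled DUBs were captured with NeutrAvidin, digested with LysC and trypsin, and measured by diaPASEF LC-MS/MS. Data are average log2 fragment/vehicle ratios by unpaired t-test from global-median-normalised Spectronaut label-free quantities, restricted to proteins with ≥2 unique peptides.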

[2] = biological target: USP46 (UniProt P62068)
Outline: as §1

[3] = biological target: T2, USP47 (UniProt Q96K76)
T2 sequence (whole entry): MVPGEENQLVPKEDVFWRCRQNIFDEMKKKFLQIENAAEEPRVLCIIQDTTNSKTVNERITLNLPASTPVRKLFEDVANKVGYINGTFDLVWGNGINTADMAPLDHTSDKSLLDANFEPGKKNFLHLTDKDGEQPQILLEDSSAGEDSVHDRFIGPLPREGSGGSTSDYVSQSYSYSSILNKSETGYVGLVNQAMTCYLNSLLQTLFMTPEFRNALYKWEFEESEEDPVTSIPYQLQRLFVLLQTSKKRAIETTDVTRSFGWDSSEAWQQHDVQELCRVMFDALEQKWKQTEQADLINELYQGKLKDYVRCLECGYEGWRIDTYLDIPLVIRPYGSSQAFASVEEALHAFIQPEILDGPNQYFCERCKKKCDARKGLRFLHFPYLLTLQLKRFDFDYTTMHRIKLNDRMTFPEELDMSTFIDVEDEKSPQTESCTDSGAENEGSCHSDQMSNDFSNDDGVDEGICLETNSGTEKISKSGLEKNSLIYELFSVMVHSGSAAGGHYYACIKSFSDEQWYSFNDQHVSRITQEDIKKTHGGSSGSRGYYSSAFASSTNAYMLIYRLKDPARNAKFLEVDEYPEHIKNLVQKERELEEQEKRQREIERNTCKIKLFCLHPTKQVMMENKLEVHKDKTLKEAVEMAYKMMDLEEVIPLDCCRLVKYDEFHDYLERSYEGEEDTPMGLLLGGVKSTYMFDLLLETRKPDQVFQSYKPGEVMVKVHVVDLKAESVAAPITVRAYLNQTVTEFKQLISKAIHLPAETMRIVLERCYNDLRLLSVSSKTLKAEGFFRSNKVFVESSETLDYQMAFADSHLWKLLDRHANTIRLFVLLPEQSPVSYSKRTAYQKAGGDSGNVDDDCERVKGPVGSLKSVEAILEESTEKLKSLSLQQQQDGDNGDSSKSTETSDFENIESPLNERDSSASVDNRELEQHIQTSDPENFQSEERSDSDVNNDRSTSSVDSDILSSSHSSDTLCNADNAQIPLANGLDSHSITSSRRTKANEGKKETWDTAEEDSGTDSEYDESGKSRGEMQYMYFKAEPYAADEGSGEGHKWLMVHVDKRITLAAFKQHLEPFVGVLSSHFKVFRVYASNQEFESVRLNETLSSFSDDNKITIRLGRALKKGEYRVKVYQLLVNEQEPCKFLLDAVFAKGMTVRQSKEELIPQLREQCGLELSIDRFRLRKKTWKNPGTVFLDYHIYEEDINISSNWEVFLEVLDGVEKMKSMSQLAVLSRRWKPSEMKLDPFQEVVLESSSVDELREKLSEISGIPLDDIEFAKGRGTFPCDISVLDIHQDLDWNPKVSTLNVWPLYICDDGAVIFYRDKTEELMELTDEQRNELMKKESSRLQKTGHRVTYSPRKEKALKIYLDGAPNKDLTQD
Outline: as §1

[4] = biological target: T3, USP48 (UniProt Q86UV5)
T3 sequence (whole entry): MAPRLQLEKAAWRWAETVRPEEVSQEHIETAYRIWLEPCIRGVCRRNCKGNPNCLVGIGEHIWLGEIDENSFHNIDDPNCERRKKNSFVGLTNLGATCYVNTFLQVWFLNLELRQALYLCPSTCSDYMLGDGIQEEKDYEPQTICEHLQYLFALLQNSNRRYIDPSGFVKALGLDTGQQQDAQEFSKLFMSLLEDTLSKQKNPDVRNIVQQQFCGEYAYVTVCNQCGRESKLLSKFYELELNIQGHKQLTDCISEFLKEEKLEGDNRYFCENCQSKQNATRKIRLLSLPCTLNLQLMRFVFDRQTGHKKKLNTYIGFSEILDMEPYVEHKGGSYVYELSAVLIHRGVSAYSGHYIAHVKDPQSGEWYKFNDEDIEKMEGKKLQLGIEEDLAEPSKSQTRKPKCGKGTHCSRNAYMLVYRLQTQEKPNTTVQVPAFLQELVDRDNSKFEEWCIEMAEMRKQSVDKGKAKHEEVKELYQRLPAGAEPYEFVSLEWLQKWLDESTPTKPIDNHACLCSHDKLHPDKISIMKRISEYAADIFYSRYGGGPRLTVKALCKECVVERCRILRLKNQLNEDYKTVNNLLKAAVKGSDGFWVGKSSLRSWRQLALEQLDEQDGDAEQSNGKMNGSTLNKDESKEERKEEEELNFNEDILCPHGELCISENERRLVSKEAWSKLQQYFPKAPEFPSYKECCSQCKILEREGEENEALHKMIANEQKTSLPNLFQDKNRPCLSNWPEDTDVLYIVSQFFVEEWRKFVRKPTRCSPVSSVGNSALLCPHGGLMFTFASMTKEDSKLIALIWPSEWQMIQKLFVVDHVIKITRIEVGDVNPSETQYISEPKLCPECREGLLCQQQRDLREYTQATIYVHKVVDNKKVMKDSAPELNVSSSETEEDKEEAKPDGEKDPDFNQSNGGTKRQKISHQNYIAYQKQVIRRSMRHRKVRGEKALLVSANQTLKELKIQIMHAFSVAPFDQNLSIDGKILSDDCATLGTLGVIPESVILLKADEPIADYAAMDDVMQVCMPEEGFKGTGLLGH
Outline: as §1

[5] = biological target: T4, USP5 (UniProt P45974)
T4 sequence (whole entry): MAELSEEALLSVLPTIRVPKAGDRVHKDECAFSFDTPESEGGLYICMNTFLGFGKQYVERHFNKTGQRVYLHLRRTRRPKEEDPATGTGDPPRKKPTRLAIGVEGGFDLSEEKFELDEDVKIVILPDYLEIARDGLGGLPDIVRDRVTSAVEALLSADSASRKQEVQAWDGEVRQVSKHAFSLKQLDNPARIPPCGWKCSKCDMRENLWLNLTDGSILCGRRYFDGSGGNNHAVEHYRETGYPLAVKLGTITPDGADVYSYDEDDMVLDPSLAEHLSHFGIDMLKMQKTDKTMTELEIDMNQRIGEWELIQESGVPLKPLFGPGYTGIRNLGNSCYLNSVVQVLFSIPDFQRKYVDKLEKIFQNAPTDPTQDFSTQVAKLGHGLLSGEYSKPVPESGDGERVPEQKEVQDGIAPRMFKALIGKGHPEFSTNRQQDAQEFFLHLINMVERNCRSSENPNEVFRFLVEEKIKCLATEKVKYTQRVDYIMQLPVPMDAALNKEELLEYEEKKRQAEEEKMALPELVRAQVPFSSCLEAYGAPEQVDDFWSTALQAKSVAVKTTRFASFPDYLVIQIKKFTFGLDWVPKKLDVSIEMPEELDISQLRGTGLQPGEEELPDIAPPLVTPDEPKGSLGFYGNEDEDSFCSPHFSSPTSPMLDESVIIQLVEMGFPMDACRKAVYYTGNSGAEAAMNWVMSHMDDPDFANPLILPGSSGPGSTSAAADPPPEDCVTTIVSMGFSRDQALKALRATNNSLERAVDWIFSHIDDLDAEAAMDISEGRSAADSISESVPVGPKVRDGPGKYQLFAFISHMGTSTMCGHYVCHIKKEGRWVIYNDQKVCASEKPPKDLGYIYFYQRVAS
Outline: as §1

[6] = biological target: USP54 (UniProt Q70EL1)
Outline: as §1

[7] = biological target: USP7 (UniProt Q93009)
Outline: as §1

[8] = biological target: T5, USP8 (UniProt P40818)
T5 sequence (whole entry): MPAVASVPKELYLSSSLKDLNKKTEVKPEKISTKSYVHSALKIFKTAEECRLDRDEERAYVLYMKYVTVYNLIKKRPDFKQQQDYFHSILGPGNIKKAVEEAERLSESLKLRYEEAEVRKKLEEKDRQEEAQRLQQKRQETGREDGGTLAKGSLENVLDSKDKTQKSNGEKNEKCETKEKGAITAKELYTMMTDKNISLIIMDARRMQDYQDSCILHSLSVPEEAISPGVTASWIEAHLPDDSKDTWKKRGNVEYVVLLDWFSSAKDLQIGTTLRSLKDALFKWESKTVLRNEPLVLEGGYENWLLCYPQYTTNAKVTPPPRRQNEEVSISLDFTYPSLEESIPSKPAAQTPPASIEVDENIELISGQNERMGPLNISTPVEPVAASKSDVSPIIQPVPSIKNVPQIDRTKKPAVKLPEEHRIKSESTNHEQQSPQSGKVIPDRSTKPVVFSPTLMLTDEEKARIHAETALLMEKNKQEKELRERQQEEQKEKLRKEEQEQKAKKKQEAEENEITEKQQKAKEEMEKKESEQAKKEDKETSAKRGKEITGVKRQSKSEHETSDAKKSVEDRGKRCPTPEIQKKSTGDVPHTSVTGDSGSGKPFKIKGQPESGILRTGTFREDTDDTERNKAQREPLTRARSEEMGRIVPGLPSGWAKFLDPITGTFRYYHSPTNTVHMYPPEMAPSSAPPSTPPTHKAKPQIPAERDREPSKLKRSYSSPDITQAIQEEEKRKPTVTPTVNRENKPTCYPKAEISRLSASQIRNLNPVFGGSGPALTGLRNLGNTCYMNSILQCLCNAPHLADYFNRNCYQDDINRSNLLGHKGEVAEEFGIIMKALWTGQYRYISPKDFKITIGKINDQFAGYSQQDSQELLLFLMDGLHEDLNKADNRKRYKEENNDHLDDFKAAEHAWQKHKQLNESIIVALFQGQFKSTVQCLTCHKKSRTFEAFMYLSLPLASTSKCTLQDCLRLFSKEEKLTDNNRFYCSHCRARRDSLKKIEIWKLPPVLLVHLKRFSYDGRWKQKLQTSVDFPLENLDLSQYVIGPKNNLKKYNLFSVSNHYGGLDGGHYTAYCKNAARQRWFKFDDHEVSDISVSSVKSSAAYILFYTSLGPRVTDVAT
Outline: as §1

Measured: log2 ratio of Biotin-Ahx-Ub-VS probe labelling

Chain of USP54 (Q70EL1 whole entry): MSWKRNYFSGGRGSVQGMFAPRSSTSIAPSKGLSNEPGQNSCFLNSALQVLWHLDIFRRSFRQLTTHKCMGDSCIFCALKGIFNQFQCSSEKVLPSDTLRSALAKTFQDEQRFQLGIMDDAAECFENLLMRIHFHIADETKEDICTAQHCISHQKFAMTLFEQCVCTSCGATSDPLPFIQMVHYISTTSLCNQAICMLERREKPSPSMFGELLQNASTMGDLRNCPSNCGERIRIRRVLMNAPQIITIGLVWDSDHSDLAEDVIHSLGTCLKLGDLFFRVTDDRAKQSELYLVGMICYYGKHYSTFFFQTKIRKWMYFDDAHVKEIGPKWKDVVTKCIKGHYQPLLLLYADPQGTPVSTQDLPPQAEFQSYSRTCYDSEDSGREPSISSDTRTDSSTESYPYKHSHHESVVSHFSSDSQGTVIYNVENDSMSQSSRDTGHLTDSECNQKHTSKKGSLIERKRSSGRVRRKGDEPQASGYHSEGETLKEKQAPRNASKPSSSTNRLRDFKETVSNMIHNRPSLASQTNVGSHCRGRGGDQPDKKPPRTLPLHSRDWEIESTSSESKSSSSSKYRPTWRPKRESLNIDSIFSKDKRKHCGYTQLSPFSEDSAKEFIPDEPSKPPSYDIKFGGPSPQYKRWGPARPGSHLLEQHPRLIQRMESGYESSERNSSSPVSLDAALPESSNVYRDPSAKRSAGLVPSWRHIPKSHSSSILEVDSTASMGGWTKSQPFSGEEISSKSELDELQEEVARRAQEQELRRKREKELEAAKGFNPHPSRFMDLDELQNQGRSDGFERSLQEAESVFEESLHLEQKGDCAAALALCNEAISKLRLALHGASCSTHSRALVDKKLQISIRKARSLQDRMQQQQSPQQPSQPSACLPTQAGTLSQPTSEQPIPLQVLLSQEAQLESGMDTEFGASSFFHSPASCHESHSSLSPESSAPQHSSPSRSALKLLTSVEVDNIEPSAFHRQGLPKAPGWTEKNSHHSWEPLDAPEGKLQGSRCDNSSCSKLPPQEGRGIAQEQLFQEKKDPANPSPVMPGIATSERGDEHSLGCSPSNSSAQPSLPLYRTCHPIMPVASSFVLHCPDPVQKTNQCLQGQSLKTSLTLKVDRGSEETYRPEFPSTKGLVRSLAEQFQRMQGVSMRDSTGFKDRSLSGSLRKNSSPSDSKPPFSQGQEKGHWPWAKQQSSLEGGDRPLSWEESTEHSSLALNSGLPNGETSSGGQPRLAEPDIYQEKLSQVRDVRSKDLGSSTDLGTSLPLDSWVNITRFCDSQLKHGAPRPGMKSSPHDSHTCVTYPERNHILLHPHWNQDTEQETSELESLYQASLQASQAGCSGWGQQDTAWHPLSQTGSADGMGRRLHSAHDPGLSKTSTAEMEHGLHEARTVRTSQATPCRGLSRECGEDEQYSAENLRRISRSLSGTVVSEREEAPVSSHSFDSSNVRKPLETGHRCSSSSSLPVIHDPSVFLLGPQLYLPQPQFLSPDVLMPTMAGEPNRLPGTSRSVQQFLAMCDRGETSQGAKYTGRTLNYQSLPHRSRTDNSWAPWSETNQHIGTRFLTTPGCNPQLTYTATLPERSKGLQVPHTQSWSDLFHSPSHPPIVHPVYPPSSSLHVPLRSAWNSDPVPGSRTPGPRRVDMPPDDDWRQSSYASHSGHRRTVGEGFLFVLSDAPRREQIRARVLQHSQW
Chain of USP46 (P62068 whole entry): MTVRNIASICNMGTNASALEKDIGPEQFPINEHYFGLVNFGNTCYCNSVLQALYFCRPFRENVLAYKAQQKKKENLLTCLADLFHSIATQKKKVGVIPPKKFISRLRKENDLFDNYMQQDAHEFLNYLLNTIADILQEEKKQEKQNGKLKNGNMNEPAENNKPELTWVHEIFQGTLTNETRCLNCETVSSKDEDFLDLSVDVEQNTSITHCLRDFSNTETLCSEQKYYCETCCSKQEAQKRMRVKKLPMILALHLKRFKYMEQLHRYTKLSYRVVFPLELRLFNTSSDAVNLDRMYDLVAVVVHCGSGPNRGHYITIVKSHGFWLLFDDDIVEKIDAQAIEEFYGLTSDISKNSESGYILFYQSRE
Chain of USP7 (Q93009 whole entry, looked up): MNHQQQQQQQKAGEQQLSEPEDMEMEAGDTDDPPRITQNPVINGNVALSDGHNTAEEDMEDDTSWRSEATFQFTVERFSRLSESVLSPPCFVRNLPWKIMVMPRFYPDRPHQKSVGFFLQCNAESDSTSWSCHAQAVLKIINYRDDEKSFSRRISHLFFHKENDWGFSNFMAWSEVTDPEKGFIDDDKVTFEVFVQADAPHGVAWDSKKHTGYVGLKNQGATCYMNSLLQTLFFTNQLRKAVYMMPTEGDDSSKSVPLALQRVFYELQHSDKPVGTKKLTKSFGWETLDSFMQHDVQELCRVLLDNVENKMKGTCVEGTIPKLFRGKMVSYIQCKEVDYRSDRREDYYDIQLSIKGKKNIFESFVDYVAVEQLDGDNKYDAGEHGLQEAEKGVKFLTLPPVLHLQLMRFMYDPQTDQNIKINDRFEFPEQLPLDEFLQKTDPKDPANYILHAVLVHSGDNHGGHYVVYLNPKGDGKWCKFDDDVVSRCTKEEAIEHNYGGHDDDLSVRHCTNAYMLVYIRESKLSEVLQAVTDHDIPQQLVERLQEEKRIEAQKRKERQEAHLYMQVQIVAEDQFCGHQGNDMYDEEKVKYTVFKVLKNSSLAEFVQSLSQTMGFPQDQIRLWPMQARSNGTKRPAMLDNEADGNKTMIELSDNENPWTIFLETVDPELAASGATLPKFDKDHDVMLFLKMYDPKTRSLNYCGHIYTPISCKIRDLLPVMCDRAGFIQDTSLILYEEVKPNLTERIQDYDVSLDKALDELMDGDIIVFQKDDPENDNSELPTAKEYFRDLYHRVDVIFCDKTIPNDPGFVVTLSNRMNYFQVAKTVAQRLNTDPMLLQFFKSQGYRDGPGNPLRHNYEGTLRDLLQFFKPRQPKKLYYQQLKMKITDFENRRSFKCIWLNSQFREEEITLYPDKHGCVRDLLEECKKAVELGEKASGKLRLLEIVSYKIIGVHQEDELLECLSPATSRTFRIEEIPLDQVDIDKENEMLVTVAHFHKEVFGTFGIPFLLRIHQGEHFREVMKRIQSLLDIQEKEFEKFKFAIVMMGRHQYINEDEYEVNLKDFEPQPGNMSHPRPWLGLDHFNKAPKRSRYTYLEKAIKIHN

O=C(CCl)NC1CCOc2ccccc21 (stereo not drawn)
inactive: [1] 0.184 | [2] -0.506 | [3] -0.268 | [4] -0.603 | [5] -0.575 | [6] 0.931 | [7] -0.739 | [8] -0.69

— the supplement of paper PMC11732987, “Enantioselective OTUD7B fragment discovery through chemoproteomics screening and high-throughput optimisation” (Communications Chemistry, 2025)
